Data published in article PMC8384837, “Expanding the binding specificity for RNA recognition by a PUF domain”.

Tests used:
Experiment in all cases: yeast three-hybrid, YBZ-1, SC-Leu-His + 0.5 mM 3-AT, 4 days
Conditions in all cases: tags: N-Gal4 AD-HA kept; label: inside an RPR1-promoter hybrid RNA with tandem MS2 sites; ssRNA
PUM1 PUF domain R5-GRV = PUM1 PUF domain R5-GRV (Homo sapiens, UniProt Q14671 828-1176, C1007G;Q1011V)
Outline: (§1)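 Matching RNA elements and Pumilio-1 PUF domain libraries, randomized at the three base-contacting residues of every repeat, were co-expressed from a centromeric plasmid in strain YBZ-1 (LexA–MS2 coat fusion, HIS3 reporter). The repeat regions were PCR-amplified and Illumina-sequenced from cells grown four days on SC-Leu (input) or SC-Leu-His + 0.5 mM 3-AT (selection). The interaction score is the log change in variant frequency from input to selection. It is computed in log2, with a pseudocount of 1 for absent variants.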

PUM1 PUF domain R1-KPL = PUM1 PUF domain R1-KPL (Homo sapiens, UniProt Q14671 828-1176, S863K;R864P;Q867L)
Outline: as §1

PUM1 PUF domain R1-RPC = PUM1 PUF domain R1-RPC (Homo sapiens, UniProt Q14671 828-1176, S863R;R864P;Q867C)
Outline: as §1

PUM1 PUF domain R7-VVK = PUM1 PUF domain R7-VVK (Homo sapiens, UniProt Q14671 828-1176, S1079V;N1080V;E1083K)
Outline: as §1

PUM1 PUF domain R3-LWC = PUM1 PUF domain R3-LWC (Homo sapiens, UniProt Q14671 828-1176, C935L;R936W;Q939C)
Outline: as §1

PUM1 PUF domain R2-DRQ = PUM1 PUF domain R2-DRQ (Homo sapiens, UniProt Q14671 828-1176, N899D;Y900R)
Outline: as §1

PUM1 PUF domain R4-HWP = PUM1 PUF domain R4-HWP (Homo sapiens, UniProt Q14671 828-1176, N971H;H972W;Q975P)
Outline: as §1

PUM1 PUF domain R4-GPT = PUM1 PUF domain R4-GPT (Homo sapiens, UniProt Q14671 828-1176, N971G;H972P;Q975T)
Outline: as §1

PUM1 PUF domain R5-HLE = PUM1 PUF domain R5-HLE (Homo sapiens, UniProt Q14671 828-1176, C1007H;R1008L;Q1011E)
Outline: as §1

PUM1 PUF domain R3-GPE = PUM1 PUF domain R3-GPE (Homo sapiens, UniProt Q14671 828-1176, C935G;R936P;Q939E)
Outline: as §1

Q: For “GGCUAGAACUAGUGGAUCCCCCGGCGCCCGGCGGCUCGAGCCCGGGUAAGUGUGAAUAGUCUGCAUGCCGCCGGGCGCCAUGCCUGCAGGUCGACUCUAGAAAACAUG”, which binding signal (PUM1 PUF domain R5-GRV) is on record?
A: 2.53 log2 enrichment (interaction score)

Q: “GGCUAGAACUAGUGGAUCCCCCGGCGCCCGGCGGCUCGAGCCCGGGUAAGUGUAAAUCGUCUGCAUGCCGCCGGGCGCCAUGCCUGCAGGUCGACUCUAGAAAACAUG” was tested. Which binding signal (PUM1 PUF domain R1-KPL) did it give?
A: 2.58 log2 enrichment (interaction score)

Q: What about the binding signal (PUM1 PUF domain R1-RPC) of the same sequence?
A: 2.57 log2 enrichment (interaction score)

Q: “GGCUAGAACUAGUGGAUCCCCCGGCGCCCGGCGGCUCGAGCCCGGGUAAGUUUAAAUAGUCUGCAUGCCGCCGGGCGCCAUGCCUGCAGGUCGACUCUAGAAAACAUG” was tested. Which binding signal (PUM1 PUF domain R7-VVK) did it give?
A: 3.27 log2 enrichment (interaction score)

Q: “GGCUAGAACUAGUGGAUCCCCCGGCGCCCGGCGGCUCGAGCCCGGGUAAGUGUAAUUAGUCUGCAUGCCGCCGGGCGCCAUGCCUGCAGGUCGACUCUAGAAAACAUG” was tested. Which binding signal (PUM1 PUF domain R3-LWC) did it give?
A: 2.16 log2 enrichment (interaction score)

Q: Which binding signal (PUM1 PUF domain R2-DRQ) does the source give for “GGCUAGAACUAGUGGAUCCCCCGGCGCCCGGCGGCUCGAGCCCGGGUAAGUGUAAAAAGUCUGCAUGCCGCCGGGCGCCAUGCCUGCAGGUCGACUCUAGAAAACAUG” here?
A: 2.96 log2 enrichment (interaction score)

Q: Which binding signal (PUM1 PUF domain R4-HWP) does the source give for “GGCUAGAACUAGUGGAUCCCCCGGCGCCCGGCGGCUCGAGCCCGGGUAAGUGUAUAUAGUCUGCAUGCCGCCGGGCGCCAUGCCUGCAGGUCGACUCUAGAAAACAUG” here?
A: 4.4 log2 enrichment (interaction score)

Q: What about the binding signal (PUM1 PUF domain R4-GPT) of the same sequence?
A: 2.14 log2 enrichment (interaction score)

Q: For “GGCUAGAACUAGUGGAUCCCCCGGCGCCCGGCGGCUCGAGCCCGGGUAAGUGUAAAUUGUCUGCAUGCCGCCGGGCGCCAUGCCUGCAGGUCGACUCUAGAAAACAUG”, which binding signal (PUM1 PUF domain R1-KPL) is on record?
A: 3.37 log2 enrichment (interaction score)

Q: What about the binding signal (PUM1 PUF domain R1-RPC) of the same sequence?
A: 1.56 log2 enrichment (interaction score)

Q: How did the binding signal (PUM1 PUF domain R5-HLE) turn out when “GGCUAGAACUAGUGGAUCCCCCGGCGCCCGGCGGCUCGAGCCCGGGUAAGUGUCAAUAGUCUGCAUGCCGCCGGGCGCCAUGCCUGCAGGUCGACUCUAGAAAACAUG” was run?
A: 0.68 log2 enrichment (interaction score)

Q: How did the binding signal (PUM1 PUF domain R3-LWC) turn out when “GGCUAGAACUAGUGGAUCCCCCGGCGCCCGGCGGCUCGAGCCCGGGUAAGUGUAAGUAGUCUGCAUGCCGCCGGGCGCCAUGCCUGCAGGUCGACUCUAGAAAACAUG” was run?
A: 3.65 log2 enrichment (interaction score)

Q: And the binding signal (PUM1 PUF domain R3-GPE)?
A: 5.98 log2 enrichment (interaction score)

Q: How did the binding signal (PUM1 PUF domain R5-GRV) turn out when “GGCUAGAACUAGUGGAUCCCCCGGCGCCCGGCGGCUCGAGCCCGGGUAAGUGUUAAUAGUCUGCAUGCCGCCGGGCGCCAUGCCUGCAGGUCGACUCUAGAAAACAUG” was run?
A: 3.07 log2 enrichment (interaction score)

Q: What about the binding signal (PUM1 PUF domain R5-HLE) of the same sequence?
A: 2.54 log2 enrichment (interaction score)

Q: How did the binding signal (PUM1 PUF domain R4-HWP) turn out when “GGCUAGAACUAGUGGAUCCCCCGGCGCCCGGCGGCUCGAGCCCGGGUAAGUGUAAAUAGUCUGCAUGCCGCCGGGCGCCAUGCCUGCAGGUCGACUCUAGAAAACAUG” was run?
A: 5.47 log2 enrichment (interaction score)

Q: What about the binding signal (PUM1 PUF domain R5-GRV) of the same sequence?
A: 2.75 log2 enrichment (interaction score)

Q: What about the binding signal (PUM1 PUF domain R4-GPT) of the same sequence?
A: 2.42 log2 enrichment (interaction score)

Q: And the binding signal (PUM1 PUF domain R5-HLE)?
A: 1.15 log2 enrichment (interaction score)
